From PubChem BioAssay (NCI)
Compounds without any hit were thinned out: in the full panel of roughly 83,000, 20% have a hit.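 Treatment: one concentration, 48 hours, 96-well format. Scoring: percent growth, with anything below 10 considered active.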 A number with no mark means an inactive call. The source made the active and inactive calls.

What was measured:
Assay in all cases: NCI-60 one-dose screen, 48 h (100 = growth as untreated, 0 = no growth, -100 = all killed)
Settings in all cases: 10 µM unless noted
NCI-H23 lung = test system: NCI-H23 lung
NCI-H226 lung = test system: NCI-H226 lung
NCI-H322M lung = test system: NCI-H322M lung
HOP-62 NSCLC = test system: HOP-62 NSCLC
NCI-H460 lung = test system: NCI-H460 lung
HOP-92 NSCLC = test system: HOP-92 NSCLC
NCI-H522 lung = test system: NCI-H522 lung
A549/ATCC NSCLC = test system: A549/ATCC NSCLC
786-0 renal = test system: 786-0 renal
COLO 205 colon = test system: COLO 205 colon

Row | Structure (SMILES) | growth (NCI-H23 lung) | growth (NCI-H226 lung) [%] | growth (NCI-H322M lung) | growth (HOP-62 NSCLC) | growth (NCI-H460 lung) | growth (HOP-92 NSCLC) | growth (NCI-H522 lung) | growth (A549/ATCC NSCLC) | growth (786-0 renal) | growth (COLO 205 colon)
1 | O=C(Nc1nc(-c2ccccc2Cl)cs1)c1cc(-c2ccc(Br)cc2)nc2ccccc12 | 14.3% | 37.5 | 70.4% | 52.6% | 45.9% | 21.4% | 4.64% (active) | 37.5% | 75.3% | 67.2%
2 | c1ccc2c3c([nH]c2c1)C(c1ccc(C2NCCc4c2[nH]c2ccccc42)cc1)NCC3 (stereo not given) | 72.4% | 77.1 | -1.54% (active) | -70.3% (active) | -71.6% (active) | 20.8% | -72.4% (active) | -85.1% (active) | -68.1% (active) | -81.5% (active)
3 | COc1ccc(/C=C/C(=O)Nc2ncnc3nc[nH]c23)cc1 | 97.7% | 104 | 101% | 109% | 99.2% | 106% | 81.1% | 92.9% | 95.6% | 115%
4 | C#C[C@@]1(O)[C@@H](CO)O[C@@H](n2cc(Br)c3c(N)ncnc32)[C@@H]1O | 2.83% (active) | 21.2 | 1.46% (active) | -5.18% (active) | -36% (active) | -27.2% (active) | -30.7% (active) | -51.8% (active) | -48.5% (active) | -36.8% (active)
5 | COc1ccc(C2=NN(c3ccc(S(N)(=O)=O)cc3)C(c3ccc(Cl)cc3)C2)c(O)c1 (stereo not given) | 63.7% | 84.6 | 71.6% | 90.2% | 45% | 58.6% | 48.8% | 33% | 67.1% | 69.7%
6 | COC(=O)CCc1cc(O)c2c(c1)[C@@H](C(=O)OC)[C@H](c1ccc(O)c(O)c1)O2 | 76.5% | 102 | 98.3% | 54.3% | 107% | 79.8% | 51.8% | 98% | 93.9% | 104%
7 | COc1cccc(NC(=O)Nc2ccc(Nc3ncnc4[nH]c(C)c(C)c34)cc2)c1 | 111% | 101 | 114% | 103% | 102% | 104% | 90.8% | 92.7% | 113% | 112%
8 | CC1(C)[C@@H](O)CC[C@]2(C)[C@H]3CC[C@@H]4[C@H]5[C@H](c6cn(-c7ccccc7)nn6)CC[C@]5(CO)CC[C@@]4(C)[C@]3(C)CC[C@@H]12 | 92.1% | 80.9 | 79.7% | 93.9% | 78.4% | 100% | 69.4% | 74.5% | 91.7% | 95.2%
9 | C=C1C(=O)O[C@H]2[C@H]1CC/C(COC(=O)c1cc3ccccc3o1)=C\CC[C@@]1(C)O[C@@H]21 | 32.8% | 45.6 | 78.1% | 42.7% | 42.2% | -52.7% (active) | -58.2% (active) | 51.4% | -19.1% (active) | -65.6% (active)
10 | COc1ccc2nc3nc4ccc[nH]c4cc3c2c1 | 73.9% | 91.6 | 87.6% | 87.9% | 73.7% | 122% | 84.4% | 91.2% | 86.2% | 97.9%
11 | CCOC(=O)c1c(C)nc2c(c1N)/C(=C/c1cccs1)C(=O)N2c1ccc(OC)cc1 | 43.9% | 40.5 | 70.6% | 10.2% | 34.1% | 22% | 29.8% | 34.5% | 5.33% (active) | 63.2%
12 | C=C1C(=O)O[C@H]2[C@H]1CC/C(COC(=O)NCC(=O)Nc1ccc(OC)c(C(N)=O)c1O)=C\CC[C@@]1(C)O[C@@H]21 | 95.6% | 83.3 | 92.2% | 85.4% | 97% | 14.6% | -25.1% (active) | 86.3% | 58.7% | 10.8%
13 | O=C(Nc1ccc2ncnc(Nc3ccc(F)c(Cl)c3)c2c1)c1ccccc1 | 74.6% | 72.2 | 27.2% | 72.3% | 30.4% | 97.2% | 55.6% | 50.4% | 47.7% | 97.3%
